The record followed here is PubChem BioAssay AID434989 (The Scripps Research Institute Molecular Screening Center, 2010).

Molecules are shown by their SMILES. In all, about 330,000 compounds went through this assay and about 1,400 (0.42%) were called active.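 The calls were made as follows: active = inhibition above its plate's threshold, mean inhibition of all tested compounds on the plate plus 3 SD (cut at about 37% in these data); inactive = the rest.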 Many of the other results were omitted from the sample, so actives are more common in it than they were.

What is called inhibition is the relative decrease from the control value, in per cent.

Sequence of Orexin/Hypocretin receptor type 1 (Homo sapiens) (O43613 whole entry, looked up): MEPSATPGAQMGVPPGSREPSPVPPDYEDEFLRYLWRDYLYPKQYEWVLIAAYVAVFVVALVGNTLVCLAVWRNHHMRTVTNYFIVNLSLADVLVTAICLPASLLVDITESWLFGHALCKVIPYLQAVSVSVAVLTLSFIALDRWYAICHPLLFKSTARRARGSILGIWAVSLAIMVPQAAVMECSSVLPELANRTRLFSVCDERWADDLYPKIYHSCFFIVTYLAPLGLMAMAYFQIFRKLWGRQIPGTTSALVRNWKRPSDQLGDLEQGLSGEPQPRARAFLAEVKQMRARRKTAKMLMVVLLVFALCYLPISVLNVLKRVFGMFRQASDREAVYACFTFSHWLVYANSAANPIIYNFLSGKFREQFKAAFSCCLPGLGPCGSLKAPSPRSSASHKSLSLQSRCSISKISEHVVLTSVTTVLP

The assay has as its target Orexin/Hypocretin receptor type 1 (Homo sapiens) (UniProt O43613). The assay is described as follows: OX1R (HCRTR1) antagonists, primary screen, fluorescence, CHO/OX1R cells, Fluo-8 calcium, orexin A (AID 434989).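 Also: 0% = orexin A challenge wells and 100% = SB-334867-A antagonist wells.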 The settings on record: Fluo-8 calcium fluorescence, at 5 µM, stronger effect = higher value.
Regarding `O=C1C2(Cl)C3(Cl)C4(Cl)C(Cl)(Cl)C5(Cl)C3(Cl)C1(Cl)C5(Cl)C24Cl` (stereo not given), the inhibition was 72.3% (active). On to `Nc1ccc([N+](=O)[O-])cc1`, for which the inhibition was -2.36% (inactive). Then `Cc1ccc(Cn2nnnc2CN2CCC(n3nnc4ccccc43)CC2)cc1`, with -21.8% (inactive). Then `O=C(N/N=C/c1c(O)n(C2CC2)c(=S)[nH]c1=O)c1ccccc1`, with -22.4% (inactive); and `Cc1ccc(C(C)C)c(OCC(=O)N2CCN(CC(=O)N3CCOCC3)CC2)c1`, with 4.64% (inactive); and `CC1=C(C(=O)Nc2ccccc2)SCCO1`, with -6.61% (inactive).

Consider `CN1CCN(C(=S)SCC(=O)Nc2ccc(Cl)cc2C(=O)c2ccccc2)CC1`, for which the inhibition is -28.1% (inactive). In the case of `CC(C(=O)Nc1ccc(Cl)cc1Cl)N1CC=C(c2ccccc2)CC1` (stereo not given) it was 50% (active); in that of `COc1cc2nc(N3CCN(C(=O)[C@@H]4CCCO4)CC3)nc(N)c2cc1OC`, 2.61% (inactive). With `Cc1ccc(CN2CCCC(C(=O)c3ccc4c(c3)OCO4)C2)cc1C` (stereo not given), the inhibition was -21.1% (inactive).
